# Reference: PubChem BioAssay AID1159580 (chemical genetic matrix, 2015)
# Screen size: about 5,500 compounds; about 2,000 (36%) were called active. Inconclusive results (about 18%) are left out. Some of the results follow. A number with no mark means an inactive call. No stated cut-off is given here; in the data, active means normalized growth mostly below about 0.91 (no sharp cut-off); inconclusive means no clear call, values can overlap the other calls; inactive means mostly above about 0.92.
# Assay: chemical genetic growth profiling, strain panel (AID 1159580);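 further: tested at 20 µM; growth read once vehicle control cultures reached saturation at 30 °C; 1 = growth at the plate median or of vehicle wells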
# Conditions: growth OD
# [1] = S. cerevisiae deletion strains, locus YAL013W, strain DEP1, stronger effect = lower value
# [2] = S. cerevisiae deletion strains, locus YBR229C, strain ROT2, stronger effect = lower value
# [3] = S. cerevisiae deletion strains, locus YDL101C, strain DUN1, stronger effect = lower value
# [4] = S. cerevisiae deletion strains, locus YDL134C, strain PPH21, stronger effect = lower value
# [5] = S. cerevisiae deletion strains, locus YDR150W, strain NUM1, stronger effect = lower value
# [6] = S. cerevisiae deletion strains, locus YEL061C, strain CIN8, stronger effect = lower value
# [7] = S. cerevisiae deletion strains, locus YGR078C, strain PAC10, stronger effect = lower value
# [8] = S. cerevisiae deletion strains, locus YHR030C, strain SLT2, stronger effect = lower value
# [9] = S. cerevisiae deletion strains, locus YHR087W, strain rtc3, stronger effect = lower value
# [10] = S. cerevisiae deletion strains, locus YJR043C, strain POL32, stronger effect = lower value
# [11] = S. cerevisiae deletion strains, locus YJR075W, strain HOC1, stronger effect = lower value
# [12] = S. cerevisiae deletion strains, locus YLR039C, strain RIC1, stronger effect = lower value
# [13] = S. cerevisiae deletion strains, locus YLR058C, strain SHM2 (second series), stronger effect = lower value
# [14] = S. cerevisiae deletion strains, locus YLR085C, strain ARP6, stronger effect = lower value
# [15] = S. cerevisiae deletion strains, locus YLR262C, strain YPT6, stronger effect = lower value
# [16] = S. cerevisiae deletion strains, locus YML094W, strain GIM5, stronger effect = lower value
# [17] = S. cerevisiae deletion strains, locus YMR219W, strain ESC1, stronger effect = lower value
# [18] = S. cerevisiae deletion strains, locus YMR263W, strain SAP30, stronger effect = lower value
# [19] = S. cerevisiae deletion strains, locus YNL153C, strain GIM3, stronger effect = lower value
# [20] = S. cerevisiae deletion strains, locus YNL298W, strain CLA4 (second series), stronger effect = lower value
# [21] = S. cerevisiae deletion strains, locus YNL322C, strain KRE1, stronger effect = lower value
# [22] = S. cerevisiae deletion strains, locus YNR030W, strain Alg12, stronger effect = lower value
# [23] = S. cerevisiae deletion strains, locus YOL006C, strain TOP1, stronger effect = lower value
# [24] = S. cerevisiae deletion strains, locus YPL055C, strain LGE1, stronger effect = lower value
# [25] = S. cerevisiae deletion strains, locus YPL241C, strain CIN2, stronger effect = lower value
# [26] = S. cerevisiae deletion strains, locus YPR135W, strain CTF4, stronger effect = lower value
# [27] = S. cerevisiae strains, strain wild type, stronger effect = lower value
# [28] = S. cerevisiae deletion strains, locus YMR307W, strain GAS1, stronger effect = lower value
compound,measurement,setting,value
Cc1ccc(-c2csc(CC#N)n2)cc1C,normalized growth,[1],0.987
same,normalized growth,[2],0.961
same,normalized growth,"S. cerevisiae deletion strains, locus YCL061C, strain MRC1, stronger effect = lower value",0.912
same,normalized growth,[3],0.963
same,normalized growth,[4],0.977
same,normalized growth,[5],0.989
same,normalized growth,[6],0.951
same,normalized growth,[7],0.951
same,normalized growth,[8],0.716
same,normalized growth,[9],0.97
same,normalized growth,[10],0.97
same,normalized growth,[11],0.914
same,normalized growth,[12],0.774 (active)
same,normalized growth,[13],0.961
same,normalized growth,[14],0.823
same,normalized growth,[15],0.78 (active)
same,normalized growth,[16],0.944
same,normalized growth,[17],0.961
same,normalized growth,[18],0.974
same,normalized growth,[19],0.929
same,normalized growth,[20],0.882
same,normalized growth,[21],0.962
same,normalized growth,[22],0.962
same,normalized growth,[23],0.758
same,normalized growth,[24],0.946
same,normalized growth,[25],0.859
same,normalized growth,[26],0.801
same,normalized growth,[27],0.969
S=c1nc2[nH]c3ccccc3c2n[nH]1,normalized growth,[1],0.98
same,normalized growth,[2],0.982
same,normalized growth,[3],0.985
same,normalized growth,[4],0.973
same,normalized growth,[5],1.01
same,normalized growth,[6],1
same,normalized growth,[7],0.976
same,normalized growth,[8],0.962
same,normalized growth,[9],1.04
same,normalized growth,[10],0.974
same,normalized growth,[11],1
same,normalized growth,[12],0.996
same,normalized growth,[13],0.99
same,normalized growth,[14],0.927
same,normalized growth,[15],0.995
same,normalized growth,[16],0.978
same,normalized growth,[17],0.994
same,normalized growth,[18],1.03
same,normalized growth,[19],0.977
same,normalized growth,[20],0.944
same,normalized growth,[21],0.991
same,normalized growth,[22],0.972
same,normalized growth,[23],1
same,normalized growth,[24],1
same,normalized growth,[25],0.974
same,normalized growth,[26],0.916
same,normalized growth,[27],0.984
CNC(=O)[C@H]1O[C@@H](n2cnc3c(NCc4cccc(I)c4)ncnc32)C(O)[C@H]1O (some centres not stated),normalized growth,"S. cerevisiae deletion strains, locus YAL040C, strain CLN3, stronger effect = lower value",0.988
same,normalized growth,"S. cerevisiae deletion strains, locus YCL061C, strain MRC1 (second series), stronger effect = lower value",0.998
same,normalized growth,"S. cerevisiae deletion strains, locus YDR363W, strain ESC2, stronger effect = lower value",1.01
same,normalized growth,"S. cerevisiae deletion strains, locus YER002W, strain NOP16, stronger effect = lower value",0.993
same,normalized growth,[7],1.01
same,normalized growth,[18],0.999
same,normalized growth,[28],0.992
same,normalized growth,"S. cerevisiae deletion strains, locus YNL128W, strain TEP1, stronger effect = lower value",0.994
same,normalized growth,"S. cerevisiae deletion strains, locus YNL175C, strain NOP13, stronger effect = lower value",1.01
same,normalized growth,"S. cerevisiae deletion strains, locus YNL197C, strain WHI3, stronger effect = lower value",0.998
same,normalized growth,"S. cerevisiae deletion strains, locus YNL224C, strain SQS1, stronger effect = lower value",1.02
same,normalized growth,[21],0.992
same,normalized growth,"S. cerevisiae deletion strains, locus YOR083W, strain WHI5 (second series), stronger effect = lower value",0.991
same,normalized growth,[24],1.01
same,normalized growth,[25],1
O=C(O)c1cncc(C#Cc2ccccc2)c1,normalized growth,[1],0.982
same,normalized growth,[2],0.976
same,normalized growth,[3],0.991
same,normalized growth,[4],1.01
same,normalized growth,[5],1.01
same,normalized growth,[6],1
same,normalized growth,[7],0.957
same,normalized growth,"S. cerevisiae deletion strains, locus YGR229C, strain SMI1, stronger effect = lower value",0.957
same,normalized growth,[8],0.956
same,normalized growth,[9],1
same,normalized growth,[10],0.957
same,normalized growth,[11],0.961
same,normalized growth,[12],0.976
same,normalized growth,[13],0.949
same,normalized growth,[14],1.04
same,normalized growth,[15],0.996
same,normalized growth,[16],1.02
same,normalized growth,[17],0.972
same,normalized growth,[18],0.981
same,normalized growth,[28],1.03
same,normalized growth,[19],0.931
same,normalized growth,[20],0.991
same,normalized growth,[21],0.971
same,normalized growth,[22],0.989
same,normalized growth,[24],1
same,normalized growth,[25],1.01
same,normalized growth,[26],0.935
